# Experimental data published in ChEMBL document CHEMBL1961873, “Compounds: GSK PKIS; Assays: Nanosyn kinase panel” (2012).
# Assays:
# [1] = target: Sphingosine kinase 1 (Homo sapiens) (UniProt Q9NYA1); conditions: at 1 µM;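 note: mean SPHK1 inhibition value reported from the GSK PKIS kinase panel screen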
# [2] = target: T1, Sphingosine kinase 2 (Homo sapiens) (UniProt Q9NRA0); conditions: at 0.1 µM
# T1 sequence (whole entry): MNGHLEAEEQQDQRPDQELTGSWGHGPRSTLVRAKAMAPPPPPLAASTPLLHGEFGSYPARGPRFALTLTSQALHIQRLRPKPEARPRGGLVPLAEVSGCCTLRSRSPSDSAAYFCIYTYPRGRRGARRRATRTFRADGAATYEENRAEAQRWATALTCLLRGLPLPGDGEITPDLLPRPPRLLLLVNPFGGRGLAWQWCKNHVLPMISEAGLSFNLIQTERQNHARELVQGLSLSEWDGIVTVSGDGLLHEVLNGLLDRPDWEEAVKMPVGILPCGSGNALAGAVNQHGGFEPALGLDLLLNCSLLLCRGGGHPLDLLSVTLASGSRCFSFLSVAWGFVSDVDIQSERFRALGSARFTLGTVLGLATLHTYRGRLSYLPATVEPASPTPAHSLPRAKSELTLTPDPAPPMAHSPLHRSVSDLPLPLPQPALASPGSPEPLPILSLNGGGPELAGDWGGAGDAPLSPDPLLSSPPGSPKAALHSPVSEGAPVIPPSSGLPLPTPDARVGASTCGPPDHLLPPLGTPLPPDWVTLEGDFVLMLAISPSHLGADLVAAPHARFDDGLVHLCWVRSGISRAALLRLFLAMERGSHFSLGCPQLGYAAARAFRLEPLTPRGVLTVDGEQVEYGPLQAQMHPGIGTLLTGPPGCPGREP
# [3] = target: T1, Sphingosine kinase 2 (Homo sapiens); conditions: at 1 µM
# [4] = target: Casein kinase II subunit alpha (Homo sapiens) (UniProt P68400); conditions: at 0.1 µM
# [5] = target: Casein kinase II subunit alpha (Homo sapiens) (UniProt P68400); conditions: at 1 µM
# [6] = target: T2, Inhibitor of nuclear factor kappa-B kinase subunit alpha (Homo sapiens) (UniProt O15111); conditions: at 0.1 µM
# T2 sequence (whole entry): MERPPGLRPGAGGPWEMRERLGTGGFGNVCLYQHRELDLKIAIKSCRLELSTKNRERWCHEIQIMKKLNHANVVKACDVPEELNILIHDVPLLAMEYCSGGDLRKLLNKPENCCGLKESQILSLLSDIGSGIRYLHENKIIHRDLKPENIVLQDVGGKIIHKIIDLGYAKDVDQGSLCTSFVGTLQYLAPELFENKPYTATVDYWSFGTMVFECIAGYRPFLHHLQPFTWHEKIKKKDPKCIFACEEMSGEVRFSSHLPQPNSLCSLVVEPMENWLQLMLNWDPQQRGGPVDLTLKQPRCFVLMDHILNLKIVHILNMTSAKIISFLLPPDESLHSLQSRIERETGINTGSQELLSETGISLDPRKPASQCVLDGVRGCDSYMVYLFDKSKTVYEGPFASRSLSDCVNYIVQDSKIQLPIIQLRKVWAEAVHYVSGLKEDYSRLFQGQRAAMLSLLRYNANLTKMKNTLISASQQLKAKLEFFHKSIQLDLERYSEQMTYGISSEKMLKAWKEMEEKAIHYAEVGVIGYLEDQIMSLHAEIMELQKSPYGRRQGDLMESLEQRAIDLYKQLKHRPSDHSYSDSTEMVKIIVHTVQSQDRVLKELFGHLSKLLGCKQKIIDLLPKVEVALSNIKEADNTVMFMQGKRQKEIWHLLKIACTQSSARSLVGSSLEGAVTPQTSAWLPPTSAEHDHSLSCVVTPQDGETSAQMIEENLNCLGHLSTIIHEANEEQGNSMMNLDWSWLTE
# [7] = target: T2, Inhibitor of nuclear factor kappa-B kinase subunit alpha (Homo sapiens); conditions: at 1 µM
# [8] = target: T3, Inhibitor of nuclear factor kappa-B kinase subunit beta (Homo sapiens) (UniProt O14920); conditions: at 0.1 µM
# T3 sequence (whole entry): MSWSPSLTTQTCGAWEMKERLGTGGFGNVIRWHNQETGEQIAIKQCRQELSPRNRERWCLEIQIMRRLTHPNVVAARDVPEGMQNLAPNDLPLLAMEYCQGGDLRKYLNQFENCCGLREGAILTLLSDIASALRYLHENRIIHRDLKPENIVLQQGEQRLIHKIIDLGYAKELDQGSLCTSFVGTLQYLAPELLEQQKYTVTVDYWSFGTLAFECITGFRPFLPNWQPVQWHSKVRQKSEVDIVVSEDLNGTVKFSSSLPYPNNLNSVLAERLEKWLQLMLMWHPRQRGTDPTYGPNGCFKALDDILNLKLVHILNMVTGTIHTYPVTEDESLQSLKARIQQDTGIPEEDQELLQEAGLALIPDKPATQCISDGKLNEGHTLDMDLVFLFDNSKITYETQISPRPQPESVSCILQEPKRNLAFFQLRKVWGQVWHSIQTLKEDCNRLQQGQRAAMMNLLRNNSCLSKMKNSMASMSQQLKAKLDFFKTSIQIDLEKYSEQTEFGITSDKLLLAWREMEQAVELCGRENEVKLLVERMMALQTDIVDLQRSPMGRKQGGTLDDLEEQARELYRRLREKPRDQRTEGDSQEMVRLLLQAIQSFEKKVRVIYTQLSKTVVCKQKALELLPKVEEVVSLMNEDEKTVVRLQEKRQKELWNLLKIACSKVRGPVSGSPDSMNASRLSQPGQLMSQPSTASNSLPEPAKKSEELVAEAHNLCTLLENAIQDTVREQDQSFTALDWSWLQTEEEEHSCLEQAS
# [9] = target: T3, Inhibitor of nuclear factor kappa-B kinase subunit beta (Homo sapiens); conditions: at 1 µM
# [10] = target: T4, Inhibitor of nuclear factor kappa-B kinase subunit epsilon (Homo sapiens) (UniProt Q14164); conditions: at 0.1 µM
# T4 sequence (whole entry): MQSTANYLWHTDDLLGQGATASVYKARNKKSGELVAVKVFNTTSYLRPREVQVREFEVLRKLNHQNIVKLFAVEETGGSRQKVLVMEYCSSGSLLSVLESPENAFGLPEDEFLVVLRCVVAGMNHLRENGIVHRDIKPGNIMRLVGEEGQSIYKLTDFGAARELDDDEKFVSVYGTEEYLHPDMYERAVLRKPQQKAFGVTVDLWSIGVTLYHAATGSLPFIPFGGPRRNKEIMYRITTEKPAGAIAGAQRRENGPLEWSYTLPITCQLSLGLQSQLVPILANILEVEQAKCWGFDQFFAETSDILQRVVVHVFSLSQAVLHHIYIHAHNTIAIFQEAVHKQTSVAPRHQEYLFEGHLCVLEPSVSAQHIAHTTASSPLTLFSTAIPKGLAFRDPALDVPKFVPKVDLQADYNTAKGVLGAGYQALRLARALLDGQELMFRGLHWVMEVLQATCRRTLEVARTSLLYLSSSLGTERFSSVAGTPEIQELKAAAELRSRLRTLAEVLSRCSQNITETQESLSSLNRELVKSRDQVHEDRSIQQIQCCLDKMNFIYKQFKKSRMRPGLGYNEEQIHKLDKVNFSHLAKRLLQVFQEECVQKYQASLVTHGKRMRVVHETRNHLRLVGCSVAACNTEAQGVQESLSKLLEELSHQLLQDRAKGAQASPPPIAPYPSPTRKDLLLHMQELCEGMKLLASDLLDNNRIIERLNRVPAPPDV
# [11] = target: T4, Inhibitor of nuclear factor kappa-B kinase subunit epsilon (Homo sapiens); conditions: at 1 µM
# [12] = target: T5, Serine/threonine-protein kinase Nek1 (Homo sapiens) (UniProt Q96PY6); conditions: at 0.1 µM
# T5 sequence (whole entry): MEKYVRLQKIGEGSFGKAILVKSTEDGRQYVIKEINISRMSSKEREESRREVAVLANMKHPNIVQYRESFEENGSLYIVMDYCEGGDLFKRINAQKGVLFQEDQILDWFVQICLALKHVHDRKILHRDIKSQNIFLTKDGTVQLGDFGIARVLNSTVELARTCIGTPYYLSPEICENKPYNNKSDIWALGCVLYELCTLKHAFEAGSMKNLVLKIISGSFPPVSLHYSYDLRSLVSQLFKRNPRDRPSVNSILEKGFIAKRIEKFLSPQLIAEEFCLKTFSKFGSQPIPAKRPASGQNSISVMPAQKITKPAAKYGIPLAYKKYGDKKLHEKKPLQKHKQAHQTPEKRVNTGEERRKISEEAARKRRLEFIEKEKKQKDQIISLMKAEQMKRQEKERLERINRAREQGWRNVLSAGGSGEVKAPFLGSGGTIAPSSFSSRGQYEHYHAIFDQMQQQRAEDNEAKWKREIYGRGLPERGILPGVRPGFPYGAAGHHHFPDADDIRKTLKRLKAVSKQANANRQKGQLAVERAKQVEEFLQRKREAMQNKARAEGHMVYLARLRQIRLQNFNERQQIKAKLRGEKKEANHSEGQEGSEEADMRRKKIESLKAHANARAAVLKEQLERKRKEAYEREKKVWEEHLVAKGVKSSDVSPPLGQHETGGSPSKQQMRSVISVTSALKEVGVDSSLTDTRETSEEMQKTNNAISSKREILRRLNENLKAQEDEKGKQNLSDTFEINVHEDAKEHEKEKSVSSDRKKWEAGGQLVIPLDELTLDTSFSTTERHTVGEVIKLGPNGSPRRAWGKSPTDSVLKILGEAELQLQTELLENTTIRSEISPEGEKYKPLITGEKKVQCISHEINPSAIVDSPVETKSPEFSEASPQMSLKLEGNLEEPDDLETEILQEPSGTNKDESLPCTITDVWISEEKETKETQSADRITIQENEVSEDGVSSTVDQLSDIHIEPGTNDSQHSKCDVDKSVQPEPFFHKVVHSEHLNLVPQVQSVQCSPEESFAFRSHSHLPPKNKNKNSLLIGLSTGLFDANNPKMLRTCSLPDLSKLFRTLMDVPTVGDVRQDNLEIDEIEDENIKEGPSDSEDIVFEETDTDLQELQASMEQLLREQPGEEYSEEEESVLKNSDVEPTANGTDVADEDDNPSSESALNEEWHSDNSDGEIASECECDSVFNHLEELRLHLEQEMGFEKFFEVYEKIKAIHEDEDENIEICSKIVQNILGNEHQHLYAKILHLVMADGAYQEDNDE
# [13] = target: T5, Serine/threonine-protein kinase Nek1 (Homo sapiens); conditions: at 1 µM
# [14] = target: T6, Serine/threonine-protein kinase Nek2 (Homo sapiens) (UniProt P51955); conditions: at 0.1 µM
# T6 sequence (whole entry): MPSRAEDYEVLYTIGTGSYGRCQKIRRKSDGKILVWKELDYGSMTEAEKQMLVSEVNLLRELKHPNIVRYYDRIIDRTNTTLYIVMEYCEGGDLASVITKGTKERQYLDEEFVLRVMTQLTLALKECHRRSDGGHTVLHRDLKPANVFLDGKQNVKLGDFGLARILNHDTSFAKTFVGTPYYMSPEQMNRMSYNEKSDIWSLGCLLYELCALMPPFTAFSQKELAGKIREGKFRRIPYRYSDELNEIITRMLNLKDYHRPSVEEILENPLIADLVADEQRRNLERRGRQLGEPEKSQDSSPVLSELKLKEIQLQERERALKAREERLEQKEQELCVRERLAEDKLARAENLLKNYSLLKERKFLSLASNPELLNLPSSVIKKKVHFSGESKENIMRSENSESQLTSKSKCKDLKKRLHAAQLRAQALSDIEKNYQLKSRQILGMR
# [15] = target: T6, Serine/threonine-protein kinase Nek2 (Homo sapiens); conditions: at 1 µM
# [16] = target: Serine/threonine-protein kinase Nek6 (Homo sapiens) (UniProt Q9HC98); conditions: at 0.1 µM
# [17] = target: Serine/threonine-protein kinase Nek6 (Homo sapiens) (UniProt Q9HC98); conditions: at 1 µM
# [18] = target: Serine/threonine-protein kinase Nek7 (Homo sapiens) (UniProt Q8TDX7); conditions: at 0.1 µM
# [19] = target: Serine/threonine-protein kinase Nek7 (Homo sapiens) (UniProt Q8TDX7); conditions: at 1 µM
# [20] = target: T7, Serine/threonine-protein kinase Nek9 (Homo sapiens) (UniProt Q8TD19); conditions: at 0.1 µM;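 note: reported value is the mean percent inhibition of NEK9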
# T7 sequence (whole entry): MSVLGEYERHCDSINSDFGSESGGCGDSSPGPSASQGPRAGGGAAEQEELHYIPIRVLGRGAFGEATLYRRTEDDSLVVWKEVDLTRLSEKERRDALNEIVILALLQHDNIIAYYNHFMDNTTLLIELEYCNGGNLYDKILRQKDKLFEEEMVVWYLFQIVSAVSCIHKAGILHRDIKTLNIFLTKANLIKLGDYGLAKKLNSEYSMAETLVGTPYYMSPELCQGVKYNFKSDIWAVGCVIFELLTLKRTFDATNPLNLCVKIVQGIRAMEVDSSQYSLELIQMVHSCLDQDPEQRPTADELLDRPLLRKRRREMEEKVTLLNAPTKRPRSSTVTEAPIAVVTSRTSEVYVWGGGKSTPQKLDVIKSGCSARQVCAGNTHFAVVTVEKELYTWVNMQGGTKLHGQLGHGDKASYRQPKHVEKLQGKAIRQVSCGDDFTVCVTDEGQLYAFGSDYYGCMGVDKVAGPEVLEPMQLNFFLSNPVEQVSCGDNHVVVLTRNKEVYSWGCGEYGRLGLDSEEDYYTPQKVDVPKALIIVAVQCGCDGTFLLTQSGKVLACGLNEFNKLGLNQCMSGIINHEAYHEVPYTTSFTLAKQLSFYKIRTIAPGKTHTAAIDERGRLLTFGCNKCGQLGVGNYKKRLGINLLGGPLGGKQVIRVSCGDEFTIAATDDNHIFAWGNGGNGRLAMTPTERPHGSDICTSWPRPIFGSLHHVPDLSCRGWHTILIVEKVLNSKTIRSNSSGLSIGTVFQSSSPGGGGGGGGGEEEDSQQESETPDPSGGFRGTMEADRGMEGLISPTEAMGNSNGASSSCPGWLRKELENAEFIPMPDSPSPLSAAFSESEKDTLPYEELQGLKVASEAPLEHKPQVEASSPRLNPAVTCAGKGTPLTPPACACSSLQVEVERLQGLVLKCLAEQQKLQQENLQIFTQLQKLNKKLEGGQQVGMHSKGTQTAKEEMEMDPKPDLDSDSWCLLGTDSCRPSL
# Chain of Casein kinase II subunit alpha (Homo sapiens) (P68400 whole entry, looked up): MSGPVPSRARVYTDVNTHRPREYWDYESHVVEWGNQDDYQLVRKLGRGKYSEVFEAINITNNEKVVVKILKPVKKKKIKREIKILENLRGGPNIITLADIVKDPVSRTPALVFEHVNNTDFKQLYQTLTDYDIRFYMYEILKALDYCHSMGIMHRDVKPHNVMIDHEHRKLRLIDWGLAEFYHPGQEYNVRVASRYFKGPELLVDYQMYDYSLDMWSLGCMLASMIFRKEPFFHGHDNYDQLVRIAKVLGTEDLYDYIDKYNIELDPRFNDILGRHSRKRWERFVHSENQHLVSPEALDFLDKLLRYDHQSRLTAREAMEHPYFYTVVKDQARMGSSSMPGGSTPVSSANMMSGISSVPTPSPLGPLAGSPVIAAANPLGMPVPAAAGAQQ
# Chain of Serine/threonine-protein kinase Nek7 (Homo sapiens) (Q8TDX7 whole entry, looked up): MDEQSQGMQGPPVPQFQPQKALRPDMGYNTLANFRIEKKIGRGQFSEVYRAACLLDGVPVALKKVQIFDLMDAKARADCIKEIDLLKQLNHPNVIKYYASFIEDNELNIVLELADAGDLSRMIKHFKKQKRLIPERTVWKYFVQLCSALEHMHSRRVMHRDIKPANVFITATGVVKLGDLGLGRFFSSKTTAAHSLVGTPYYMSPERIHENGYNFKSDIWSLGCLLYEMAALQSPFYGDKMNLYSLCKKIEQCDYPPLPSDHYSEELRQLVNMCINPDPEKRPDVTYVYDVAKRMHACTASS
# Chain of Serine/threonine-protein kinase Nek6 (Homo sapiens) (Q9HC98 whole entry): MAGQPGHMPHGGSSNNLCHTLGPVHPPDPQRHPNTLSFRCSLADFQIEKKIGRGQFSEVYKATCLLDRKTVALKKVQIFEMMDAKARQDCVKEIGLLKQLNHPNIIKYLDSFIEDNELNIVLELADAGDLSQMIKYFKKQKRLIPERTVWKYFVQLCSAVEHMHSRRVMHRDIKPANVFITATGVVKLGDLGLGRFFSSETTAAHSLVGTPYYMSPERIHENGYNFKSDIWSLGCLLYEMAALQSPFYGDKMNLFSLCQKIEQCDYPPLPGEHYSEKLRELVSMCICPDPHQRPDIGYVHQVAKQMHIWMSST
# Chain of Sphingosine kinase 1 (Homo sapiens) (Q9NYA1 whole entry): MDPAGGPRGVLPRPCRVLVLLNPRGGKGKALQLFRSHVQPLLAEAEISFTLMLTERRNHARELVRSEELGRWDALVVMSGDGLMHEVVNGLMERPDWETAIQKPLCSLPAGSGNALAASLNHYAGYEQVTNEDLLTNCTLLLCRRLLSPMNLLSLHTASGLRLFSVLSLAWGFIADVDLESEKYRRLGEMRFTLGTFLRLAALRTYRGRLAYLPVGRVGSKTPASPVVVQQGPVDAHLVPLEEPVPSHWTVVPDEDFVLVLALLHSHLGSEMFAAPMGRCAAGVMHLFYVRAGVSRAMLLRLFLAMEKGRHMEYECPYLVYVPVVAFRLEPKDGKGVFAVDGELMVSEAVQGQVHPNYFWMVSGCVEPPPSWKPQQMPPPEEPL
smiles,measurement,setting,value
O=C(Nc1ccc(Oc2ccc3[nH]c(NC(=O)c4ccccc4)nc3c2)cc1)Nc1cc(C(F)(F)F)ccc1F,inhibition,[1],3.13%
same,inhibition,[2],17.6%
same,inhibition,[3],-0.1%
same,inhibition,[4],2.74%
same,inhibition,[5],4.99%
same,inhibition,[6],-5.25%
same,inhibition,[7],-0.85%
same,inhibition,[8],4.57%
same,inhibition,[9],2.88%
same,inhibition,[10],3.68%
same,inhibition,[11],3.04%
same,inhibition,[12],1.92%
same,inhibition,[13],2.89%
same,inhibition,[14],4.15%
same,inhibition,[15],3.11%
same,inhibition,[16],3.73%
same,inhibition,[17],1.7%
same,inhibition,[18],4.29%
same,inhibition,[19],4.36%
same,inhibition,[20],9.72%
